Here are results for 35 targets from the supplement of paper PMC10849652.

About 8,800 targets were measured; listed, in parts, are those with a hit and a random draw of the rest. About 0.5% of all pairs of compound and target were hits. A number with no mark means an inactive call.

Chain of UniProt Q14258 (Q14258 whole entry, looked up): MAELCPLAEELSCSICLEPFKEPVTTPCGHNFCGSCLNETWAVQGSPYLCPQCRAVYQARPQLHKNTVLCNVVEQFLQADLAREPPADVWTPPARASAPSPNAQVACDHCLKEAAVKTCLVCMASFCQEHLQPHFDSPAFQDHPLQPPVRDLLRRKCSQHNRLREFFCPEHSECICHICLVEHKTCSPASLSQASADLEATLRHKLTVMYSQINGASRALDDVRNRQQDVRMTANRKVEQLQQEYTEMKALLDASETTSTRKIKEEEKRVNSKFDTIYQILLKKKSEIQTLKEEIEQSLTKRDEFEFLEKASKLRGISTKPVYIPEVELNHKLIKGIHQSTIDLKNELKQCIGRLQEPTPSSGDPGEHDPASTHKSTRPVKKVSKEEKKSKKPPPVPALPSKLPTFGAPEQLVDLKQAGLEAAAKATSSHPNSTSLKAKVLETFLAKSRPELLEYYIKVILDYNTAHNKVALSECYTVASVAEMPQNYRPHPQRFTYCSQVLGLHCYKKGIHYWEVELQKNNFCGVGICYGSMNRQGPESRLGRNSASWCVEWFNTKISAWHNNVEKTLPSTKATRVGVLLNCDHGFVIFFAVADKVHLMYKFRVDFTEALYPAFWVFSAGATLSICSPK
Chain of UniProt Q8WUH2 (Q8WUH2 whole entry, looked up): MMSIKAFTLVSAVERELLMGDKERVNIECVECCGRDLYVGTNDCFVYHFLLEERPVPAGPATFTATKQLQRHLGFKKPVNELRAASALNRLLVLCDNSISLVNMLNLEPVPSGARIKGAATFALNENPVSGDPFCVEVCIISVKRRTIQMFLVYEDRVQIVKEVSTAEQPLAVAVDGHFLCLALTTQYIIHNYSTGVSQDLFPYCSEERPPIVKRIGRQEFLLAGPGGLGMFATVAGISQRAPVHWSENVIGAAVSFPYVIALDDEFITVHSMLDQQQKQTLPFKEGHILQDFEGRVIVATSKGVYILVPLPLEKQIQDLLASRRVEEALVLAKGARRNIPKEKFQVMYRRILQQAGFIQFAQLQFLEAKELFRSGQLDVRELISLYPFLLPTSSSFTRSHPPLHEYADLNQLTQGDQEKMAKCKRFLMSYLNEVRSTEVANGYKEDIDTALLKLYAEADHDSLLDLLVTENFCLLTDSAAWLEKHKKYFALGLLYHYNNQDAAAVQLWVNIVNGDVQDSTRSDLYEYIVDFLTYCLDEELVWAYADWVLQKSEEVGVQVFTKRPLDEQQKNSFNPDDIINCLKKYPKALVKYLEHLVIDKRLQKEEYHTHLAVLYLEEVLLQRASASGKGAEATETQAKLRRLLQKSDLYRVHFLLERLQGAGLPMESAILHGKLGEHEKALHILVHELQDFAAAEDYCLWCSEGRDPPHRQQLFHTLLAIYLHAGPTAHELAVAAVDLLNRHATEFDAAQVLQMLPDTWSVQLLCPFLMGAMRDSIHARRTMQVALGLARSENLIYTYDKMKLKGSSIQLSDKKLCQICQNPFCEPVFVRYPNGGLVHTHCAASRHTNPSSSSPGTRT
Chain of UniProt P42166 (P42166 whole entry, looked up): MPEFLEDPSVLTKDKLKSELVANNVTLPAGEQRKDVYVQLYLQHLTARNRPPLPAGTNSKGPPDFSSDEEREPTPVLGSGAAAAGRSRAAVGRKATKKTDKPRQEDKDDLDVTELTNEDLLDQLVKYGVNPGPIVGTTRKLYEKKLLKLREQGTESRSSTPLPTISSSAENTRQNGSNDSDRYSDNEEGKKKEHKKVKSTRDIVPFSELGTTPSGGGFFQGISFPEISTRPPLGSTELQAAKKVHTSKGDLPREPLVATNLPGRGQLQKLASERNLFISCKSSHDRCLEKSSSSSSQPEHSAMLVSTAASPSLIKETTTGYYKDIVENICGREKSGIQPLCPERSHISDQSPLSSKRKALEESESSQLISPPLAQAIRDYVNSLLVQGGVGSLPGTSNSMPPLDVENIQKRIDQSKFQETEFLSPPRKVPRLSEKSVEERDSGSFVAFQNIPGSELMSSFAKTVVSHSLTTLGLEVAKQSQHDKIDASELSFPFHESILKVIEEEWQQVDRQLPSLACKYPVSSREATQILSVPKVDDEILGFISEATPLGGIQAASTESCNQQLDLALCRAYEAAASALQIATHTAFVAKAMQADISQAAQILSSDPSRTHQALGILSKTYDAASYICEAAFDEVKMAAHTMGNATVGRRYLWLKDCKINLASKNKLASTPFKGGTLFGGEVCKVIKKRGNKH
Chain of UniProt Q9Y5L0 (Q9Y5L0 whole entry, looked up): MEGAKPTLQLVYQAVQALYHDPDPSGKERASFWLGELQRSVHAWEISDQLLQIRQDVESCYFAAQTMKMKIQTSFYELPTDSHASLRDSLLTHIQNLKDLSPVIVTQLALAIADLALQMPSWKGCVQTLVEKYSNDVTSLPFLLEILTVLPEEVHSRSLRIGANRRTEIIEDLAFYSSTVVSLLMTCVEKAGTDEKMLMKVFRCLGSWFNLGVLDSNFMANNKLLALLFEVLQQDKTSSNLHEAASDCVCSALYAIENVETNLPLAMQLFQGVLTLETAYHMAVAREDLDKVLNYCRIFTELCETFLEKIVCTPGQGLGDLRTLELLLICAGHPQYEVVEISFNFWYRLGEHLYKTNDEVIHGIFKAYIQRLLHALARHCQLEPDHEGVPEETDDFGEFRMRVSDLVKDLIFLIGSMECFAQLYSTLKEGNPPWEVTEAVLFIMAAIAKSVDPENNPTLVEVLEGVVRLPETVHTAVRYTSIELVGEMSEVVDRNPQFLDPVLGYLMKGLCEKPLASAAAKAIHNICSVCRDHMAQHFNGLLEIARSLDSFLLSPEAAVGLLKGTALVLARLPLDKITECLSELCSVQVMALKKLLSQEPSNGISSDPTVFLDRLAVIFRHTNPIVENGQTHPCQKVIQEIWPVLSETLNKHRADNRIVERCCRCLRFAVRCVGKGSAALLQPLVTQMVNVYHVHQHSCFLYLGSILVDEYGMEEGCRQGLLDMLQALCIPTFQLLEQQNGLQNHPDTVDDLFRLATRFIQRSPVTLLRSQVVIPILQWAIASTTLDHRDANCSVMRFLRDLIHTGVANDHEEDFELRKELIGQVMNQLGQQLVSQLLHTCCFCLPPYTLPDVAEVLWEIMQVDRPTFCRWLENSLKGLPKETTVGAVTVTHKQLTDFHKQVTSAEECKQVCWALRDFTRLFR
Chain of UniProt Q12800 (Q12800 whole entry, looked up): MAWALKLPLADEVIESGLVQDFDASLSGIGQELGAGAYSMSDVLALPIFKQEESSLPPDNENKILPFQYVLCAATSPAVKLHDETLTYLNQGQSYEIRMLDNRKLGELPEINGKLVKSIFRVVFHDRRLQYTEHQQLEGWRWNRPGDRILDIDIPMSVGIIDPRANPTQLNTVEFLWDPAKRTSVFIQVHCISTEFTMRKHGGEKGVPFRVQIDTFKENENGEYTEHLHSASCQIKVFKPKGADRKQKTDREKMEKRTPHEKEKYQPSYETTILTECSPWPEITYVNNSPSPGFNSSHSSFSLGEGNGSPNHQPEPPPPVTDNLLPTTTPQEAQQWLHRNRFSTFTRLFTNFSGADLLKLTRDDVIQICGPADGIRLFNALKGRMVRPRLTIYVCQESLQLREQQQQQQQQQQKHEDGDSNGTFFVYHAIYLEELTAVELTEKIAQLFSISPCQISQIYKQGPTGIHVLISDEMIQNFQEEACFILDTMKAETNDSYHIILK
Chain of UniProt P11441 (P11441 whole entry, looked up): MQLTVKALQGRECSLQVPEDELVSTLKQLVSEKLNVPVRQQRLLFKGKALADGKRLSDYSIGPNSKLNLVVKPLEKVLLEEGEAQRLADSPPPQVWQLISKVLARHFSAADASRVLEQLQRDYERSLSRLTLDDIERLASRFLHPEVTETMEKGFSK
Chain of UniProt Q9UGJ1 (Q9UGJ1 whole entry, looked up): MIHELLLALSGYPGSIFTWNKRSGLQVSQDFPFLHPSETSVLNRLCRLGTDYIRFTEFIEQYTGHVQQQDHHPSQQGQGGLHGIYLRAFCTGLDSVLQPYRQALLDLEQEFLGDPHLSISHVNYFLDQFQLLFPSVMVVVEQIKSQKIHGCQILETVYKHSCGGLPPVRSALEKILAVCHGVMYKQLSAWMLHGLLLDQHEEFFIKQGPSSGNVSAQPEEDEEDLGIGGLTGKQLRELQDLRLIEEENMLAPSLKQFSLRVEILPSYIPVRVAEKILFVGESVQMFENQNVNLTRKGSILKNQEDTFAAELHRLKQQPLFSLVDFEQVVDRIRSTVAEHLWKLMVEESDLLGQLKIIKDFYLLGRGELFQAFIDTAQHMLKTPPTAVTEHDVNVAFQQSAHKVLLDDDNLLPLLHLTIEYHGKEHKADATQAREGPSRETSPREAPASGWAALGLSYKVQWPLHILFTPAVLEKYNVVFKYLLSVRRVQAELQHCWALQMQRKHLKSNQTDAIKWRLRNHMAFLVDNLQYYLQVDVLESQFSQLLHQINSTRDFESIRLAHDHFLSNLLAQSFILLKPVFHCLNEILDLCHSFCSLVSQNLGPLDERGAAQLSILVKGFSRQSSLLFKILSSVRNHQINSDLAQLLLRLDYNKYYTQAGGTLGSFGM
Chain of UniProt A6NHL2 (A6NHL2 whole entry, looked up): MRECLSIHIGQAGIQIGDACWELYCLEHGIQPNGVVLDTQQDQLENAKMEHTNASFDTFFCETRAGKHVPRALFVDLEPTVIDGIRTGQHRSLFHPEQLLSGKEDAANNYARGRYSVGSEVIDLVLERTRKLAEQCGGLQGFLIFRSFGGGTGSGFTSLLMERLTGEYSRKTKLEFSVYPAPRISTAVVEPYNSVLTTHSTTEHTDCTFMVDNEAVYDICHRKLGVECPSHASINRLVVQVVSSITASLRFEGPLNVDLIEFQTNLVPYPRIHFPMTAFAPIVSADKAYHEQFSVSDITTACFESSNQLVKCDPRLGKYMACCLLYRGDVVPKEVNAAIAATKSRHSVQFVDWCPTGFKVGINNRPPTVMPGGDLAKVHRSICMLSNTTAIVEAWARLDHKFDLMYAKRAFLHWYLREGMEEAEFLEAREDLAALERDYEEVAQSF
Chain of UniProt P51668 (P51668 whole entry, looked up): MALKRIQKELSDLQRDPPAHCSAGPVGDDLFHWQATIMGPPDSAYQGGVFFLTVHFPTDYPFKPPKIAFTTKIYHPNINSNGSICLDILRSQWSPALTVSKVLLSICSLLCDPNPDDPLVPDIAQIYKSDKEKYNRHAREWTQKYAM

Compound in this test: Cc1sc2c(c1C)C(c1ccc(Cl)cc1)=N[C@@H](CC(=O)OC(C)(C)C)c1nnc(C)n1-2
The test is described as follows: log2 fold change, soluble protein after heating vs DMSO (PISA); higher = thermal stabilisation; K562 lysate, 10 uM; active = over 0.2 and 3.5 SD of the protein, either way, in both replicates (recomputed). The gist of the method:
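K562 pellets were dounce-homogenised in PBS pH 7.4 containing 1 mM MgCl2, and the crude extract, at 1 mg/mL protein, was exposed to 10 μM compound for 30 min. Aliquots were heated for 3 min across 48°C-58°C, pooled, brought to 0.5% NP-40 at 4°C and spun at 21,000xg for 90 min, with the supernatant taken as soluble protein. TMTpro 16plex LC-MS/MS with equalised channel sums quantified that protein. Values are log-two fold changes in thermal stability relative to solvent controls, taken from duplicates.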
On to TGFBRAP1 (UniProt Q8WUH2), for which the log2 fold change is 0.05.
With TPX2 (UniProt Q9ULW0) the figure was -0.003; with UBL4A (UniProt P11441), 0.142.
Under TRAPPC12 (UniProt Q8WVT3) stands 0.003; under TNPO3 (UniProt Q9Y5L0), 0.009.
In the case of UCHL5 isoform 3 (UniProt Q9Y5K5), the log2 fold change is 0.015.
With UBE3B (UniProt Q7Z3V4) the figure was -0.045.
With TFCP2 (UniProt Q12800) the figure was -0.013; with TUBGCP4 (UniProt Q9UGJ1), -0.027; with UBE2L6 (UniProt O14933), 0.032.
TSFM (UniProt P43897): the log2 fold change was 0.066.
With TELO2 (UniProt Q9Y4R8), the log2 fold change was 0.056.
With TRIM25 (UniProt Q14258), the log2 fold change is 0.013.
Under TBL2 (UniProt Q9Y4P3) stands 0.039; under UBE2D1 (UniProt P51668), -0.082; under TP53RK (UniProt Q96S44), 0.073.
Regarding TRIM33 (UniProt H0Y612), the log2 fold change was 0.021.
Take TRIM11 (UniProt Q96F44): the log2 fold change is -0.011.
Consider TRIM44 (UniProt Q96DX7), for which the log2 fold change is -0.031.
Under TTI1 (UniProt O43156) stands 0.034; under TRNAU1AP (UniProt Q9NX07), -0.025; under TUBA1B (UniProt P68363), 0.015.
Under TUBB (UniProt P07437) stands 0.014.
With TK1 (UniProt P04183) the figure was -0.045.
For the target TTLL12 (UniProt Q14166), the log2 fold change is 0.015.
With TPM4 isoform 2 (UniProt P67936) the figure was 0.053; with TPP2 (UniProt P29144), 0.039; with TTF2 (UniProt Q9UNY4), 0.127.
Under TUBGCP5 (UniProt Q96RT8) stands -0.093.
With TUBAL3 (UniProt A6NHL2) the figure was -0.189; with TMEM199 (UniProt Q8N511), -0.046; with TESC (UniProt Q96BS2), 0.004.
Regarding TRMT10A (UniProt Q8TBZ6), the log2 fold change was 0.016.
In the case of TMPO (UniProt P42166), the log2 fold change is 0.011.
Under TIMELESS (UniProt Q9UNS1) stands 0.012.
